This note sets out measurements from publication PMC7862700, “An all-to-all approach to the identification of sequence-specific readers for epigenetic DNA modifications on cytosine”.

Common to all, as to experiment: DAPPL (digital affinity profiling via proximity ligation, sequencing); 10 mM Tris-HCl pH 7.5, 50 mM NaCl, 1 mM DTT, 4% glycerol, room temperature, 30 min; GST-TFs on glutathione beads, 16-mer random dsDNA library, 0.1% formaldehyde crosslink after washing; high values mean tight binding
Experiment [1] has as its target T1, FLI1 (Homo sapiens, UniProt Q01543 1-452).
T1 sequence: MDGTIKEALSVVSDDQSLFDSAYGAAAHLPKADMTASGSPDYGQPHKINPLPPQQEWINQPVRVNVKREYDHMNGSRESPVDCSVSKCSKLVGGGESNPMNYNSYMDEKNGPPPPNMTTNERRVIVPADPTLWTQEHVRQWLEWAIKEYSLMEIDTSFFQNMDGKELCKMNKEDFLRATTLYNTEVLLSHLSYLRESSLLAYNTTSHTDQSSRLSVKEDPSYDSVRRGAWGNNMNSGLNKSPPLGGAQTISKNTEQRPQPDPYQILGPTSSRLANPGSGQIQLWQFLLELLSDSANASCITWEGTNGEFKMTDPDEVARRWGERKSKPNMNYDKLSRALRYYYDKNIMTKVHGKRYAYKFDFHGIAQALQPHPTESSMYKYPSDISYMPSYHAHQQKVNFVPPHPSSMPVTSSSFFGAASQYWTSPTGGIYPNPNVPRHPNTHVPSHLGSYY
To be noted: protein: recombinant; tags: N-terminal GST; dsDNA, one strand shown. The method, boiled down: (§1)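 Each value of binding signal is a hexamer's read frequency for a factor divided by the same hexamer's frequency in the tag-only sample. Barcoded, bead-captured GST fusions of human transcription factors made in yeast were pooled with that sample and incubated with 200 nmole of a random double-stranded 16-mer DNA library in Tris/NaCl/DTT/glycerol buffer at room temperature for 30 min. Washing, 0.1% formaldehyde crosslinking, proximity ligation, PCR and Illumina NextSeq500 sequencing followed.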

Experiment [2] has as its target T2, ELK1 (Homo sapiens, UniProt P19419 1-428).
T2 sequence: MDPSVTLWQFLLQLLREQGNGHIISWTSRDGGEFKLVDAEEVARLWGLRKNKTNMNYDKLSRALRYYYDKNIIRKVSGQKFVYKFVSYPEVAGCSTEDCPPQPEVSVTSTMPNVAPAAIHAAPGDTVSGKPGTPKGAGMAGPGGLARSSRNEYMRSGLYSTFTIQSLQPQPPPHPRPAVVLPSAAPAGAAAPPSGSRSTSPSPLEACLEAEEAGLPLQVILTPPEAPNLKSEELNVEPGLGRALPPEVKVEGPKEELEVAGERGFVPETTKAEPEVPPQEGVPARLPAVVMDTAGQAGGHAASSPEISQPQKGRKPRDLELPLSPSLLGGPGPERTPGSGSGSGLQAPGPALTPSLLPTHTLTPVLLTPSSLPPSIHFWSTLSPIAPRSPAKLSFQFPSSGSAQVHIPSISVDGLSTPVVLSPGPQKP
To be noted: protein: recombinant; tags: N-terminal GST; dsDNA, one strand shown. Put shortly: as §1

The target in experiment [3] is T3, GABPA (Homo sapiens, UniProt Q06546 1-454).
T3 sequence: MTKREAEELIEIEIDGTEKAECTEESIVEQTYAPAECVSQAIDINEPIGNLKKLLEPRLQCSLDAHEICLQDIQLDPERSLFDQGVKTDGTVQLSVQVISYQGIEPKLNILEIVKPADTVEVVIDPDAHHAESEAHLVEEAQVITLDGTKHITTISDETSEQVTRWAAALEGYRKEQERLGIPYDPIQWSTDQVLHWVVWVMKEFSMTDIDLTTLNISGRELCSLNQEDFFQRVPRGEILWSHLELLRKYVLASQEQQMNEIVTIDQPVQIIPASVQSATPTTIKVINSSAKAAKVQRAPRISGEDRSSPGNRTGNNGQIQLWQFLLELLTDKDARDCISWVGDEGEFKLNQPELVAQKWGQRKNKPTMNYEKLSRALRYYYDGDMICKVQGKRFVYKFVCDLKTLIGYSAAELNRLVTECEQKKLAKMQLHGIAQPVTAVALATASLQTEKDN
To be noted: protein: recombinant; tags: N-terminal GST; dsDNA, one strand shown. Put shortly: as §1

Experiment [4] concerns the target T4, ERG (Homo sapiens, UniProt P11308 1-479).
T4 sequence: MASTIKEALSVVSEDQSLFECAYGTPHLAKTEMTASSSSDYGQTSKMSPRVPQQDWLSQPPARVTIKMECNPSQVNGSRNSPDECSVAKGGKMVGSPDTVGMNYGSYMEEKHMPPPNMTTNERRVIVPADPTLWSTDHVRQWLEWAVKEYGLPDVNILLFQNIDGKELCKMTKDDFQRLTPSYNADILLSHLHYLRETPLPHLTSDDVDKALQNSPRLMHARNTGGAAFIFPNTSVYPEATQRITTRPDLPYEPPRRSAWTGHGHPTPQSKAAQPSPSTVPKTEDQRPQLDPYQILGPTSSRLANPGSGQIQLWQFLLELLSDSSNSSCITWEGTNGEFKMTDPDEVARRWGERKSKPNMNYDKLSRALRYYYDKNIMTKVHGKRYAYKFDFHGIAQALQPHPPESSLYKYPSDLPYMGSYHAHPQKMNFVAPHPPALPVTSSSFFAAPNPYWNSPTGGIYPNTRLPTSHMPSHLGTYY
The note with it: protein: recombinant; tags: N-terminal GST; dsDNA, one strand shown. The method, boiled down:
as §1

The target of experiment [5] is ELF1 (Homo sapiens, UniProt P32519 1-619). The note with it: protein: recombinant; tags: N-terminal GST; dsDNA, one strand shown. Put shortly: as §1
Experiment [6] addresses T5, EHF (Homo sapiens, UniProt Q9NZC4 1-300).
T5 sequence: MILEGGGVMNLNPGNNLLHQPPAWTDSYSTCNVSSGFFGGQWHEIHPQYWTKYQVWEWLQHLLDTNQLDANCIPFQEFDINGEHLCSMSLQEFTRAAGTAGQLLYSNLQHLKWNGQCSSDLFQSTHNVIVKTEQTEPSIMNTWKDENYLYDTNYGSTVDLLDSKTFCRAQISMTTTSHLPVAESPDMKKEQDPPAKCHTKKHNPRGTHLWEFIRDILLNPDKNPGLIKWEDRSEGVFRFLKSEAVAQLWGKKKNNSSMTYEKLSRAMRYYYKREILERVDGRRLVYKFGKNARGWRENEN
The note with it: protein: recombinant; tags: N-terminal GST; dsDNA, one strand shown. Put shortly: as §1

For experiment [7], the target named is SPI1 (Homo sapiens, UniProt P17947 1-270). To be noted: protein: recombinant; tags: N-terminal GST; dsDNA, one strand shown. Put shortly:
as §1

Experiment [8] addresses SPIB (Homo sapiens, UniProt Q01892 1-262). To be noted: protein: recombinant; tags: N-terminal GST; dsDNA, one strand shown. Put shortly:
as §1

Experiment [9] addresses T6, ELK3 (Homo sapiens, UniProt P41970 1-407).
T6 sequence: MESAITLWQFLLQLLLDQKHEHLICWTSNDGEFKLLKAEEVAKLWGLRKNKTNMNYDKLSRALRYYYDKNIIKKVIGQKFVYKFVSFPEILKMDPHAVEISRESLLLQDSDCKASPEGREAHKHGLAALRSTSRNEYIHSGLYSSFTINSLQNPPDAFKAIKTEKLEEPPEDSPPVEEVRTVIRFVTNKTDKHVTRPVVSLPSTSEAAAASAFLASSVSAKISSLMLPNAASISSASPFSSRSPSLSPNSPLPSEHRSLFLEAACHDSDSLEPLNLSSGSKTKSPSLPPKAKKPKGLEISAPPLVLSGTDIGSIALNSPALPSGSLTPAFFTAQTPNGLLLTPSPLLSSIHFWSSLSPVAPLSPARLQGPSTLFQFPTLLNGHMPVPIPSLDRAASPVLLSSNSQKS
To be noted: protein: recombinant; tags: N-terminal GST; dsDNA, one strand shown. Put shortly:
as §1

The target in experiment [10] is T7, FEV (Homo sapiens, UniProt Q99581 1-238).
T7 sequence: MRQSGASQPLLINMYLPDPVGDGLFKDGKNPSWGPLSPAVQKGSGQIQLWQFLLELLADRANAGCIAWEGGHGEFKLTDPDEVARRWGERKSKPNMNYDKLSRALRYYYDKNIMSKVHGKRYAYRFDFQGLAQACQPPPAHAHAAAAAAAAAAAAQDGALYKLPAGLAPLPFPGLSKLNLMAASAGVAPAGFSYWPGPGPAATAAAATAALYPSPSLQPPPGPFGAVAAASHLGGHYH
To be noted: protein: recombinant; tags: N-terminal GST; dsDNA, one strand shown. Put shortly: as §1

Experiment [11] addresses ETV5 (Homo sapiens, UniProt P41161 1-510). To be noted: protein: recombinant; tags: N-terminal GST; dsDNA, one strand shown. Put shortly: as §1
For experiment [12], the target named is HSF1 (Homo sapiens, UniProt Q00613 1-529). To be noted: protein: recombinant; tags: N-terminal GST; chain copies: 3; dsDNA, one strand shown. The method, boiled down: as §1
In experiment [13] the target is ELF4 (Homo sapiens, UniProt Q99607 1-663). The note with it: protein: recombinant; tags: N-terminal GST; dsDNA, one strand shown. The method, boiled down: as §1
The target in experiment [14] is T8, ELK4 (Homo sapiens, UniProt P28324-2 1-405).
T8 sequence: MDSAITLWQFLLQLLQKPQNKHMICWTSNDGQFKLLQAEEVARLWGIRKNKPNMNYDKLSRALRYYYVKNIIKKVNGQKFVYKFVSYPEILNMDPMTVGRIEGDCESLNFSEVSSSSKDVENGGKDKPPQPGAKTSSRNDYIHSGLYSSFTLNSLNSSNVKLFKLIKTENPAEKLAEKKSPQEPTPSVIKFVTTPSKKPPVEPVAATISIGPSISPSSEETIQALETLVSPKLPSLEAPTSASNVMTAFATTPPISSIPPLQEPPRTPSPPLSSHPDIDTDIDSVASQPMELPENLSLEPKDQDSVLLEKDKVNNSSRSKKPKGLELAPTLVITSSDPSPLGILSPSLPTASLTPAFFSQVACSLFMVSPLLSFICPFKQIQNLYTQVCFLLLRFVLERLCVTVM
The note with it: protein: recombinant; tags: N-terminal GST; dsDNA, one strand shown. Put shortly: as §1

Experiment [15] addresses T9, ETV2 (Homo sapiens, UniProt O00321 1-342).
T9 sequence: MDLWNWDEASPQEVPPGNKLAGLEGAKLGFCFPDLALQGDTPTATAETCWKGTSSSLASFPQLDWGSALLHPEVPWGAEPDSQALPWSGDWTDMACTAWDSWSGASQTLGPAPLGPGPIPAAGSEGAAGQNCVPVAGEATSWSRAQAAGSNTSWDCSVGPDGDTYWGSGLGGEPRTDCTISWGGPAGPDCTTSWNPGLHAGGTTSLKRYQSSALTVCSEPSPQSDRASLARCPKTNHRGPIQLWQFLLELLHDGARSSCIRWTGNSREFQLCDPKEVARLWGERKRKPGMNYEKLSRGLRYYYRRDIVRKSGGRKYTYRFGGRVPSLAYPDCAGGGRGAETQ
To be noted: protein: recombinant; tags: N-terminal GST; dsDNA, one strand shown. The method, boiled down:
as §1

The target of experiment [16] is T10, ELF3 (Homo sapiens, UniProt P78545 1-371).
T10 sequence: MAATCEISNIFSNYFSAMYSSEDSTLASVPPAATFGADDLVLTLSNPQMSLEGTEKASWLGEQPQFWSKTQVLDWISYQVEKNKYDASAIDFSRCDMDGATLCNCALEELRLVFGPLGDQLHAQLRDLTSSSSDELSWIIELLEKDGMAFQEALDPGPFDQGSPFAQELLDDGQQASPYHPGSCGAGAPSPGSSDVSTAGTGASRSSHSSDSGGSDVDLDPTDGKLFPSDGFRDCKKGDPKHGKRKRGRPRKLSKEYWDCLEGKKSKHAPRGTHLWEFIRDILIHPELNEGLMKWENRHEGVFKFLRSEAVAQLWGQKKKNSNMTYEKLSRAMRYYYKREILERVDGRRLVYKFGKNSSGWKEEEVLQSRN
To be noted: protein: recombinant; tags: N-terminal GST; dsDNA, one strand shown. The method, boiled down: as §1

The target in experiment [17] is CRX (Homo sapiens, UniProt O43186 1-299). To be noted: protein: recombinant; tags: N-terminal GST; dsDNA, one strand shown. The method, boiled down:
as §1

Experiment [18] addresses ETV1 (Homo sapiens, UniProt P50549 1-477). The note with it: protein: recombinant; tags: N-terminal GST; dsDNA, one strand shown. Put shortly: as §1

Sequence of ELF4 (Q99607 whole entry): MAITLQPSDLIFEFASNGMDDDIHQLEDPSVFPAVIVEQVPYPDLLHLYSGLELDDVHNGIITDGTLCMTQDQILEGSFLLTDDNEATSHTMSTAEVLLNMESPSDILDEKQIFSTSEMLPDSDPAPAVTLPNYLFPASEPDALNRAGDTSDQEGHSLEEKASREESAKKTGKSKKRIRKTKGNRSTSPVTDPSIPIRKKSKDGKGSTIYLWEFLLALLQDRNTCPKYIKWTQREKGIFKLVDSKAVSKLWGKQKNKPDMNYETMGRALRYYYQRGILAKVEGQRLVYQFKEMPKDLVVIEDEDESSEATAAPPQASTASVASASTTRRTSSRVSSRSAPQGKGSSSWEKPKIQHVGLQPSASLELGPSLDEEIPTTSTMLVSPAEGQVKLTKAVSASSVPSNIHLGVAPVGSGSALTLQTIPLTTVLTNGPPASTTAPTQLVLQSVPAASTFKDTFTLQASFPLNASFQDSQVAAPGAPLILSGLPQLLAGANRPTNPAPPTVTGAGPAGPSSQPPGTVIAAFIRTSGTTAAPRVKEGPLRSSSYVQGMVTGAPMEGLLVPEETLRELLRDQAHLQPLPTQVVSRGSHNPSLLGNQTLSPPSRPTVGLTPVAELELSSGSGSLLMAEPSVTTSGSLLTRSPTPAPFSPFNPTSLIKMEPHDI
Sequence of ELF1 (P32519 whole entry): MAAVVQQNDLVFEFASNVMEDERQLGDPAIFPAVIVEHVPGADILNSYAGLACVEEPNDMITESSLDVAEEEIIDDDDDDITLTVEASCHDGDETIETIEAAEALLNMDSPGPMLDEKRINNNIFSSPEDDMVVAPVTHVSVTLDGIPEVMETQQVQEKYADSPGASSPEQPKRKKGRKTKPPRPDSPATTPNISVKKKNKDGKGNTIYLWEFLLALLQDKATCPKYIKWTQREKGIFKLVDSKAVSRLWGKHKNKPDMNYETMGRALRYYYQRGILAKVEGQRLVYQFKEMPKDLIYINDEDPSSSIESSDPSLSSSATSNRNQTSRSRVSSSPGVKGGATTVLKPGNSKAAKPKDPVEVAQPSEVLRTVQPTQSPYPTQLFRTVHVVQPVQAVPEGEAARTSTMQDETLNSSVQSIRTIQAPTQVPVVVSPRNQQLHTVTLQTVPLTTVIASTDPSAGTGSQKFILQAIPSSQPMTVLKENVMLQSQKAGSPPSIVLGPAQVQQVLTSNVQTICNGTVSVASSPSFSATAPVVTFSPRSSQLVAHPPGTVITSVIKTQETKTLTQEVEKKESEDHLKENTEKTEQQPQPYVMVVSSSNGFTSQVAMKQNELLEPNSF
Sequence of ETV5 (P41161 whole entry): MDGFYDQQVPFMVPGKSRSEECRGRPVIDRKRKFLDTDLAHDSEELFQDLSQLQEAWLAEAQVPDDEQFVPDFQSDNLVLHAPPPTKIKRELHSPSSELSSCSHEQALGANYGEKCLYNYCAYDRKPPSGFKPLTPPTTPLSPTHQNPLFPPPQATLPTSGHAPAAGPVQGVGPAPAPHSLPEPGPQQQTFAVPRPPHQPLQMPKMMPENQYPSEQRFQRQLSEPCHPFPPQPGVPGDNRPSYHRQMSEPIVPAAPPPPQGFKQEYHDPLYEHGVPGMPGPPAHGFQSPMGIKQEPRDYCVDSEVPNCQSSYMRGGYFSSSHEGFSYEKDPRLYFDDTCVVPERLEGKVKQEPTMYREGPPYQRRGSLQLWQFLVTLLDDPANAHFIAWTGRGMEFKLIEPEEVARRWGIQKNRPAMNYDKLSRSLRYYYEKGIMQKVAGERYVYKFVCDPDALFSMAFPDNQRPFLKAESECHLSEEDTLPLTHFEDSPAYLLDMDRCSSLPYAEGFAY
Sequence of CRX (O43186 whole entry): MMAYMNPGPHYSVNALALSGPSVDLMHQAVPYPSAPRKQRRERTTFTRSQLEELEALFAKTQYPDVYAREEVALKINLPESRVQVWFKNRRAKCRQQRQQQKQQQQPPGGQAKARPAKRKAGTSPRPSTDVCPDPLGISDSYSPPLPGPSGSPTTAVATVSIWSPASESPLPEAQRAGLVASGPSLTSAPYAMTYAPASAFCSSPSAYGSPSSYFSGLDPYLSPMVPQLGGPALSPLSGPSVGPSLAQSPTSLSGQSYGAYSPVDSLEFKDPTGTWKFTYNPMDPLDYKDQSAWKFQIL
Sequence of HSF1 (Q00613 whole entry): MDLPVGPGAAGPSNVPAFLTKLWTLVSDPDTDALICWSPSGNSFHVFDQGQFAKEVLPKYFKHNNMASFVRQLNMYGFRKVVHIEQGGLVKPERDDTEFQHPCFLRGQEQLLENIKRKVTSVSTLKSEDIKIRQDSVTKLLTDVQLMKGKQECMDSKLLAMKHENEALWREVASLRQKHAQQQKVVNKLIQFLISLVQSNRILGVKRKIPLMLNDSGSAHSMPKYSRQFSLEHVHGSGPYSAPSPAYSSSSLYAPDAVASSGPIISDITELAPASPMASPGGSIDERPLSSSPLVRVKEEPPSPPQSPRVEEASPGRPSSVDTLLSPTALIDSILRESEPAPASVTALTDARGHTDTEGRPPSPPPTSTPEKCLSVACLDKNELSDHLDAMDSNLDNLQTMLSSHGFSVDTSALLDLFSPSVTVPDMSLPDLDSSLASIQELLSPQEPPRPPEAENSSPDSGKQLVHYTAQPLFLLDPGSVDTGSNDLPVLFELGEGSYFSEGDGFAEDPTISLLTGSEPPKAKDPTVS
Sequence of ETV1 (P50549 whole entry): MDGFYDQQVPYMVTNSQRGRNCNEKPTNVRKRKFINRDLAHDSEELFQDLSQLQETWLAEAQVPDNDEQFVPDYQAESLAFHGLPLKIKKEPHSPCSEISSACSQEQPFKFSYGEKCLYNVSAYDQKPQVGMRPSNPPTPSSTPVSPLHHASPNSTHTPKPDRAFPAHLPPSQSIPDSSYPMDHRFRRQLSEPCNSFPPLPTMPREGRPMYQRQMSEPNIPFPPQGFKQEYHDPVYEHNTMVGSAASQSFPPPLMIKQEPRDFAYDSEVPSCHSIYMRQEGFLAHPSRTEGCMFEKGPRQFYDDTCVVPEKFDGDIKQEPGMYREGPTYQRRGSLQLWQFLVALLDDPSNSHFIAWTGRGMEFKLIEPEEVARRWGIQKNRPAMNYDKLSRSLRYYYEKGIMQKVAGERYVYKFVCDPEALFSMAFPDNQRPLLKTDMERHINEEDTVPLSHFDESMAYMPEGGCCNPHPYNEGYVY
Sequence of SPIB (Q01892 whole entry): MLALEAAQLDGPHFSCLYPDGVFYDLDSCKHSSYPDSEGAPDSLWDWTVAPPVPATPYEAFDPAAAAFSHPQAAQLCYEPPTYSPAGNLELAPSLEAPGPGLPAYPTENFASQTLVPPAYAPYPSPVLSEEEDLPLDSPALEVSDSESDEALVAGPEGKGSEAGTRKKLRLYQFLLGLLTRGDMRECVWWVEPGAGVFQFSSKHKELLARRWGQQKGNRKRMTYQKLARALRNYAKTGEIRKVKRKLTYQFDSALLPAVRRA

TACAAA: the binding signal in experiment [1] is 1.14 fold enrichment (6-mer frequency, TF over GST control); in [2] it was 1.14 fold enrichment (6-mer frequency, TF over GST control); in [3], 1.1 fold enrichment (6-mer frequency, TF over GST control); in experiment [4], 1.08 fold enrichment (6-mer frequency, TF over GST control); in experiment [5], 1.14 fold enrichment (6-mer frequency, TF over GST control); in experiment [6], 1.2 fold enrichment (6-mer frequency, TF over GST control). Also, the binding signal is 1.07 fold enrichment (6-mer frequency, TF over GST control) in experiment [7]; 1.06 fold enrichment (6-mer frequency, TF over GST control) in experiment [8]; 1.06 fold enrichment (6-mer frequency, TF over GST control) in experiment [9]; 1.11 fold enrichment (6-mer frequency, TF over GST control) in experiment [10]; 1.15 fold enrichment (6-mer frequency, TF over GST control) in [11]; 1.12 fold enrichment (6-mer frequency, TF over GST control) in experiment [12]. Besides, the binding signal in [13] is 1.13 fold enrichment (6-mer frequency, TF over GST control); in experiment [14], 1.09 fold enrichment (6-mer frequency, TF over GST control); in experiment [15], 1.17 fold enrichment (6-mer frequency, TF over GST control); in experiment [16], 1.06 fold enrichment (6-mer frequency, TF over GST control); in experiment [17] it was 1.22 fold enrichment (6-mer frequency, TF over GST control); in experiment [18], 1.14 fold enrichment (6-mer frequency, TF over GST control).
